In PubChem BioAssay AID493165 (National Center for Advancing Translational Sciences (NCATS), 2011) one finds Potency data, which are given here for three molecules.

This assay in a line: Retest of LOPAC molecules that induce DNA re-replication in SW480 adenocarcinoma cells. From the text:
NIH Molecular Libraries Probe Production Network [MLPCN] NIH Chemical Genomics Center [NCGC] MLPCN Grant: Fast Track K99 CA136555 Assay Provider: Melvin DePamphilis, NICHD, NIH Assay Overview Eukaryotic cells normally restrict genome duplication to once per cell division. When this process is aberrant, DNA re-replication occurs when cells reinitiate DNA replication before the first round of replication is complete. DNA re-replication induces the DNA damage response, arrests cell proliferation, and triggers apoptosis. The cell cycle components cyclin A, Cdt-1, Cdc6 and geminin are critical regulators of this process and their misregulation results in DNA re-replication in normal and cancer cells. To identify compounds that induce re-replication in normal cells, an image-based assay was used to measure DNA content of nuclei, as detected by the fluorescent DNA binding dye, Hoechst. Cell nuclei were imaged by a fluorescence scanning plate imager and compounds that induce DNA re-replication were identified by the increase of nuclei with elevated fluorescence intensity.
Assay Protocol Summary For screening, 250 cells in 5 uL/well were dispensed into black clear 1536-well plates (Aurora) using a solenoid-based dispenser. Following transfer of 23 nL compound or DMSO vehicle by a pin tool, the plates were incubated 48 hr at 37 C and 5% CO2. After addition of 1 uL/well Hoescht stain, the plates were incubated 40 min at 37 C, 5% CO2 and total intensity of fluorescent objects (nuclei) were enumerated by an Acumen Explorer Ex3 (TTP LabTech) fluorescence scanning plate imager (405 nm excitation, 500-530 nm emission). Keywords: NIH Roadmap, MLPCN, MLI, MLSMR, qHTS, NCGC, DNA replication, cancer

Calls of active or inactive are those of the source. The call rests on the fitted dose curve; in most records, active means well fitted curve in the direction sought with a large enough effect; inactive means no such curve, though single readings can be large or run the other way.

`COc1cc2c(c(OC)c1OC)-c1ccc(OC)c(=O)cc1[C@@H](NC(C)=O)CC2`: the Potency was 33.7 nM (active).
On to `CC(C)NP(=O)(NC(C)C)OP(=O)(NC(C)C)NC(C)C`, for which the Potency result is “inactive”.
As to `C=C(C)[C@H]1Cc2c(ccc3c2O[C@@H]2COc4cc(OC)c(OC)cc4[C@@H]2C3=O)O1`, the Potency is 1070 nM (active).
